From PubChem BioAssay
Results with a measured potency or affinity are listed apart. Unmarked numbers belong to inactive results. Calls of active or inactive are those of the source.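 The calls were made as follows: active = a fitted half-maximal concentration no higher than twice the top valid tested dose, with signal falling as cells die; inconclusive = flat curve between -70% and -30%, or poor fit; inactive = the rest, including signal rising instead of falling.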

Experiment: HeLa cell cytotoxicity, dose response, cytotoxicity control, ATP luminescence, cherry-pick samples (AID 687004);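 also: 0% = neutral control median and -100% = staurosporine 10 µM control median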
Settings: HeLa viability, ATP luminescence (CellTiter-Glo), 48 h; series mostly up to 26 µM; activity change, negative = cytotoxicity: at the top concentration

| Structure (SMILES) | activity change, negative = cytotoxicity | outcome |
| --- | --- | --- |
| Cc1cccc(-c2ccc([C@@H]3[C@@H](CO)N4CCCCN(S(=O)(=O)c5ccccc5C)C[C@@H]34)cc2)c1 | -9.64% | – |
| CC(C)NC(=O)Nc1ccc2c(c1)C(=O)N([C@@H](C)CO)C[C@@H](C)[C@@H](CN(C)C(=O)NC1CCCCC1)OCCCC[C@H](C)O2 | 11.5% [at 23.5 µM] | – |
| COc1ccc(CN(C)C[C@@H]2Oc3ccc(NC(=O)C4CC4)cc3C(=O)N([C@@H](C)CO)C[C@H]2C)cc1 | 4.78% [at 23.5 µM] | – |
| Cc1noc(C)c1NC(=O)N(C)C[C@@H]1Oc2ccc(NC(=O)NC(C)C)cc2CC(=O)N([C@@H](C)CO)C[C@@H]1C | 7.16% [at 23.5 µM] | – |
| O=C(CSc1ncnc2c1cnn2-c1ccc(F)cc1)NCc1ccc2c(c1)OCO2 | 9.47% | – |
| Cc1ccccc1S(=O)(=O)N[C@@H]1CC[C@H](CCNS(=O)(=O)c2cccc(F)c2)O[C@H]1CO | -1.82% | – |
| CO[C@@H]1CN(C)C(=O)c2ccc(NS(=O)(=O)c3ccc(Oc4ccccc4)cc3)cc2OC[C@H](C)NC[C@H]1C | 1.65% | – |
| Cc1ccc(OCC(=O)NC(C)c2ccccc2)cc1C (stereo not given) | 4.46% | – |
| O=C(C[C@H]1CC[C@H]2[C@@H](COC[C@H](O)CN2C(=O)Nc2ccc3c(c2)OCO3)O1)N1CCN(c2ccccc2)CC1 | 4.44% | – |
| Cc1ccc(S(=O)(=O)N2CC[C@@H]3[C@H]2c2cc(-c4ccccc4F)ccc2N[C@@H]3CO)cc1 | -5.48% [at 23.5 µM] | – |
| C[C@H]1CN([C@@H](C)CO)C(=O)Cc2cc(NS(=O)(=O)c3cn(C)cn3)ccc2O[C@@H]1CN(C)Cc1ccc(Oc2ccccc2)cc1 | 20.1% | – |
| Cc1cccc(C)c1NC(=O)C1(NC(=O)C2CCC(=O)N2)CCCCC1 (stereo not given) | 11.5% | – |
| CNC[C@H]1OCCCC[C@H](C)Oc2ccc(NC(=O)Cc3ccccc3)cc2C(=O)N([C@H](C)CO)C[C@@H]1C | 3.06% | – |
| O=C(C[C@@H]1C=C[C@@H](NC(=O)Nc2cc(F)ccc2F)[C@H](CO)O1)NCCCN1CCOCC1 | 4.44% | – |
| COc1ccccc1NC(=O)c1cn(C)c(=O)c2cc(OC)c(OC)cc12 | 9.62% | – |
| COc1ccc(CN(C)C[C@H]2Oc3ccc(NS(C)(=O)=O)cc3CC(=O)N([C@@H](C)CO)C[C@H]2C)cc1 | 6.01% | – |
| CCOC(=O)CSc1ncnc2c1cnn2-c1ccc(Cl)cc1 | -1.93% | – |
| O=S1(=O)CCC(N=Cc2cc(Br)ccc2O)C1 (stereo not given) | 0.537% | – |
| O=C(C[C@H]1CC[C@H]2[C@@H](COC[C@H](O)CN2Cc2cc(F)cc(F)c2)O1)Nc1nccs1 | -7.35% | – |
| CC(C)CC#Cc1cnc2c(c1)C(=O)N([C@@H](C)CO)C[C@@H](C)[C@@H](CN(C)C(=O)c1cccc(F)c1)O2 | 9.84% | – |

| Structure (SMILES) | activity change, negative = cytotoxicity | outcome |
| --- | --- | --- |
| O=C(COc1ccccc1)NCc1ccccc1 | -4.34% | – |
| CCOc1cc(CNC)ccc1OCC(=O)NC(C)(C)C | 15.6% | – |
| CCCC(=O)N1CCC1(C)C(=O)Nc1cc(C)ccc1C (stereo not given) | – | inactive |
| CC(C)N1C(=O)C2(OCCCO2)c2cc(Br)ccc21 | 0.689% | – |
| Cc1cc(C)c(NC(=O)CNC(=O)CNC(=O)C2CCCCC2)c(C)c1 | 18.2% | – |
| O=C(CN(c1ccccc1)S(=O)(=O)c1ccc(F)cc1)NC1CCCCCC1 | 0.111% | – |
| CCC(=O)N1[C@H](CO)[C@@H](c2ccc(-c3cccnc3)cc2)[C@@H]1CN(C)C(C)=O | 11.6% [at 23.5 µM] | – |
| Cc1c(C(=O)NC(=S)Nc2ccc(N3CCOCC3)cc2)cccc1[N+](=O)[O-] | -1.09% | – |
| CC(NC(=O)COc1ccccc1Cl)c1ccccc1 (stereo not given) | 9.7% | – |
| CNC[C@@H]1Oc2ccc(NS(=O)(=O)c3ccc(Cl)cc3)cc2C(=O)N([C@H](C)CO)C[C@H]1C | 22.6% | – |
| C[C@H](NC(=O)C[C@@H]1C=C[C@H](NC(=O)CN2CCOCC2)[C@H](CO)O1)c1ccccc1 | 10.9% | – |
| C[C@H]1CN([C@@H](C)CO)C(=O)c2cc(C#CCN(C)C)cnc2O[C@@H]1CN(C)C(=O)Nc1cccc(F)c1 | -4.8% | – |
| COc1cccc(CNC(=O)COc2ccc(C(=O)c3ccccc3)cc2)c1 | 7.56% | – |
| COC(=O)C1=C(C)N(C)C(=S)N(C)C1c1ccc(OC)cc1 (stereo not given) | -5.17% | – |
| C[C@H](CO)N1C[C@H](C)[C@@H](CN(C)Cc2ccc(Oc3ccccc3)cc2)Oc2ccc(NC(=O)Nc3ccc4c(c3)OCO4)cc2C1=O | -8.68% | – |
| COc1cc(C(=O)NC(=S)Nc2ccccc2N2CCOCC2)cc(OC)c1OC | -10.6% | – |
| Cc1cc(C)c(NC(=O)CN2CCN3CCCC3C2)c(C)c1 (stereo not given) | -3.25% | – |
| O=C(CCCNC(=O)c1ccc(Cl)cc1)Nc1nccs1 | 0.217% | – |
| Cc1ccc(NC(=O)C2CCC(=O)N2)cc1C (stereo not given) | 2.02% | – |
| CCCC[C@@H]1CNC(=S)N1CCc1cccc(F)c1 | 5.15% | – |
